According to PubChem BioAssay (EPA / NIEHS):
“And” between values parts separate entries of the source, which are not always exact repeats. Equal values may be shown once. Some compounds were tested as several samples or in several runs, with calls that do not always agree. The source made the active and inactive calls. The calls were made as follows: active = hit-call score of the fitted dose curve at least 0.9, where 1 is the maximum; inactive = score below 0.9.

Legend:
[1] = biological target: Paired box protein Pax-6 (Homo sapiens) (UniProt P26367); assay: ATG_Pax6_CIS: Attagene CIS-FACTORIAL HepG2 Assay for human Paired Box 6 (PAX6) (AID 2282956); conditions: HepG2 CIS-FACTORIAL PAX6 reporter transcription, RNA readout; actives raise or lower the signal
Sequence of Paired box protein Pax-6 (Homo sapiens) (P26367 whole entry, looked up): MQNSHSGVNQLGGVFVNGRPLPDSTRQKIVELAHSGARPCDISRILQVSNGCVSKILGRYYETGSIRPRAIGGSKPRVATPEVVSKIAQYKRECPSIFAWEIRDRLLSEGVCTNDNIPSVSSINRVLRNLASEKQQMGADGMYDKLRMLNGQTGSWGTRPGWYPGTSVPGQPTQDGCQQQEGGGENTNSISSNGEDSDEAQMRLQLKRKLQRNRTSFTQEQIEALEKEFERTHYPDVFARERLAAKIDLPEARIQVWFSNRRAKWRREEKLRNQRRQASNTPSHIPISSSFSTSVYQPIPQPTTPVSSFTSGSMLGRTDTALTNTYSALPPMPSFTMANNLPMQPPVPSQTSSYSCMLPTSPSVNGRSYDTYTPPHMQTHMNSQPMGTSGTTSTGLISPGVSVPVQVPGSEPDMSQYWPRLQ
Outline: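 Multiplexed cis-reporter HepG2 system; 24 h treatment; reporter mRNA read by RT-PCR/CE fluorescence; bidirectional fit vs DMSO.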

[2] = ATG_PXRE_CIS: Attagene CIS-FACTORIAL HepG2 Assay for human Pregnane X Receptor Element (PXRE) (AID 2282957); conditions: HepG2 Attagene CIS-FACTORIAL PXRE reporter, mRNA; actives raise or lower the signal
Outline: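 HepG2 cells transiently transfected with cis-regulated multiple reporter transcription units; endogenous factor activity measured as reporter mRNA 24 h after dosing. RT-PCR, fluorescent primer extension, HpaI digestion, capillary electrophoresis; bidirectional fit versus DMSO baseline.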

[3] = ATG_PPRE_CIS: Attagene CIS-FACTORIAL HepG2 Assay for human Peroxisome Proliferator-activated Response Element (PPRE) (AID 2282958); conditions: HepG2 PPRE cis-element reporter, Attagene transcription factor profiling; actives raise or lower the signal
Outline: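 HepG2, transient MRTU transfection (cis promoter elements, endogenous TFs). 24 h dosing. RNA → oligo(dT) RT → PCR → 6-FAM primer extension → HpaI digest → CE. Bidirectional fit vs DMSO.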

[4] = ATG_Sox_CIS: Attagene CIS-FACTORIAL HepG2 Assay for human SRY-box transcription factor (SOX) (AID 2282960); conditions: HepG2 Attagene cis-factorial SOX reporter, mRNA; actives raise or lower the signal
Outline: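 Endogenous factor activity in human liver HepG2 cells carrying transfected cis-regulated reporter units. RNA taken 24 h post-dose, reverse-transcribed, PCR-amplified and sized by capillary electrophoresis. Gain or loss of signal fitted relative to DMSO.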

[5] = biological target: Transcription factor Sp1 (Homo sapiens) (UniProt P08047); assay: ATG_Sp1_CIS: Attagene CIS-FACTORIAL HepG2 Assay for human Specificity Protein 1 (Sp1) (AID 2282961); conditions: HepG2 Sp1 cis-reporter transcription, actives raise or lower the signal
Sequence of Transcription factor Sp1 (Homo sapiens) (P08047 whole entry, looked up): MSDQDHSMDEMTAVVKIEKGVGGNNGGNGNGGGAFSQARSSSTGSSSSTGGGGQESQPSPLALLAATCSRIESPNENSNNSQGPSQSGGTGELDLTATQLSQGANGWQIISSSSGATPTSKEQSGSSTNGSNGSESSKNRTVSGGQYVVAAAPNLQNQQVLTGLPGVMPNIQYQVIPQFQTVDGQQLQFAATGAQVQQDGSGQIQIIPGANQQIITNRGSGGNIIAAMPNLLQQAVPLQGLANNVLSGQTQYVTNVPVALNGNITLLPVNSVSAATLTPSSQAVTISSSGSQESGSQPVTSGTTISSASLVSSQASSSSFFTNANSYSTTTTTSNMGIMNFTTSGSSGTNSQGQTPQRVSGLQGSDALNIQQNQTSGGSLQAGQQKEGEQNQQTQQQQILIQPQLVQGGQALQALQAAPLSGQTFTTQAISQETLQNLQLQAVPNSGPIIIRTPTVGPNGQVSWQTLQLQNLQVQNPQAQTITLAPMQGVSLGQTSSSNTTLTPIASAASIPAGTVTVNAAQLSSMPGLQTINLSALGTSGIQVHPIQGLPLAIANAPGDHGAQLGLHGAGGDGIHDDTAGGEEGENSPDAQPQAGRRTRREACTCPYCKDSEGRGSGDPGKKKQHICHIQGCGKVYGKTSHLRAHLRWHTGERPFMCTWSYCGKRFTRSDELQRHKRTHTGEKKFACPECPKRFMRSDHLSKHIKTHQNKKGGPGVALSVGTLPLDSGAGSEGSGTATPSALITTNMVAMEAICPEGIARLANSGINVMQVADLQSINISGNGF
Outline: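 Transient MRTU-transfected HepG2, 24 h compound exposure. Total RNA → oligo(dT) RT → PCR of reporter → 6-FAM primer extension → HpaI digest → CE. Endpoint fitted both directions vs DMSO.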

[6] = ATG_SREBP_CIS: Attagene CIS-FACTORIAL HepG2 Assay for human Sterol Regulatory Element Binding (SREBP) (AID 2282962); conditions: HepG2 Attagene cis-factorial SREBP reporter, mRNA; actives raise or lower the signal
Outline: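 mRNA induction of transfected cis-promoter reporters in HepG2 cells, 24 h post-dose. Detection: RT-PCR with 6-FAM-labelled products, HpaI digest, capillary electrophoresis. DMSO served as negative control and baseline.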

[7] = biological target: Signal transducer and activator of transcription 3 (Homo sapiens) (UniProt P40763); assay: ATG_STAT3_CIS: Attagene CIS-FACTORIAL HepG2 Assay for human Signal Transducer and Activator of Transcription 3 (STAT3) (AID 2282963); conditions: HepG2, Attagene cis-factorial STAT3 reporter transcription; actives raise or lower the signal
Sequence of Signal transducer and activator of transcription 3 (Homo sapiens) (P40763 whole entry, looked up): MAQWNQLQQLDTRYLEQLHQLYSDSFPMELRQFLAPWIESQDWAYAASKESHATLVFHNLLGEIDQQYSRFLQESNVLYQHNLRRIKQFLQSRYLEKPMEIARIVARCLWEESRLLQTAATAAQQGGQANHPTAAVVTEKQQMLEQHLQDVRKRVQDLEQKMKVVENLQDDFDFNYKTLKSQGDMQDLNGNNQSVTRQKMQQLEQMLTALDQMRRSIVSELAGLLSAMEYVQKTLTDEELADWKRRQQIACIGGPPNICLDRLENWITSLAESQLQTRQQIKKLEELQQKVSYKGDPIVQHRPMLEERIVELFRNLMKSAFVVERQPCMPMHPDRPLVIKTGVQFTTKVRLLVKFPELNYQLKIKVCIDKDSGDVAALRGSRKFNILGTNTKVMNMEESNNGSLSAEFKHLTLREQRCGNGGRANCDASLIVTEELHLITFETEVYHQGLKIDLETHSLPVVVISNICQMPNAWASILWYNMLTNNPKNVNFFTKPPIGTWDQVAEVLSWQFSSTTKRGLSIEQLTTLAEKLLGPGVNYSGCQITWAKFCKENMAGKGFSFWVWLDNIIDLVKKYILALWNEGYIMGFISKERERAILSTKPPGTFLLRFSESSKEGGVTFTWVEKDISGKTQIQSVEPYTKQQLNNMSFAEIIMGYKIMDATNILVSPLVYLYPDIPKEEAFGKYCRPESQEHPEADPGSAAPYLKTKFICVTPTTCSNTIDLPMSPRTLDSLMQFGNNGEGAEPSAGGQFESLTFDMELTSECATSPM
Outline: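 Endogenous STAT3-responsive cis-element activity was read in transiently transfected HepG2 cells after 24 h treatment. Reporter transcripts were quantified via RT-PCR and capillary electrophoresis, with DMSO as negative control and bidirectional curve fitting.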

[8] = ATG_TCF_b_cat_CIS: Attagene CIS-FACTORIAL HepG2 Assay for human T-Cell-Factor with beta-catenin (TCF/b-cat) (AID 2282965); conditions: HepG2 TCF/beta-catenin cis-reporter transcription, actives raise or lower the signal
Outline: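 Endogenous TCF/LEF activity read as reporter transcript level via RT-PCR and capillary electrophoresis fluorescence in transfected HepG2, 24 h exposure; gain or loss of signal fitted against DMSO controls.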

[9] = ATG_RORE_CIS: Attagene CIS-FACTORIAL HepG2 Assay for human RAR-related Orphan Receptor Element (RORE) (AID 2282959); conditions: HepG2 Attagene cis-factorial RORE reporter, mRNA; actives raise or lower the signal
Outline: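 Transient MRTU transfection of human HepG2 liver cells (FuGene 6); 24 h compound exposure; TriZol RNA, oligo(dT) RT, PCR, FAM labeling, HpaI cut, CE fragment analysis. DMSO = negative control/baseline.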

[10] = ATG_TA_CIS: Attagene CIS-FACTORIAL HepG2 Assay for human TA Basal Promoter (AID 2282964); conditions: HepG2 Attagene CIS-factorial TA basal promoter reporter; actives raise or lower the signal
Outline: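 Cis-factorial format in HepG2: reporters report endogenous factors, not chimeric Gal4 fusions. After 24 h treatment, reporter transcripts were measured by RT-PCR-capillary electrophoresis fluorescence, analysed bidirectionally versus DMSO.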

Measured: AC50

C=CC(=O)NCNC(=O)C=C
not listed: [9] | [10]
inactive: all other assays above

Cc1cc(O)ccc1Cl
not listed: [10]
inactive: all other assays above

COc1ccc(O)c(C(C)(C)C)c1
inactive: [4] | [6] | [7] | [10]
active: [1] 146 µM | [2] 8.2 µM | [5] 184 µM | [8] 162 µM

O=S(=O)(O)C(F)(F)C(F)(F)C(F)(F)C(F)(F)F
not listed: [10]
inactive: all other assays above

C1CC2OC2CC1C1CO1 (centres undefined)
active: [2] 59.2 µM
not listed: [10]
inactive: all other assays above

O=C(NC(=O)c1c(F)cccc1F)Nc1cc(Cl)c(OC(F)(F)C(F)F)c(Cl)c1
not listed: [10]
inactive: all other assays above

CC(C)C(=O)OCC(C)(C)C(OC(=O)C(C)C)C(C)C (centres undefined)
active: [2] 26.7 µM
not listed: [10]
inactive: all other assays above

CC(c1ccc(O)cc1)(c1ccc(O)cc1)c1ccc(O)cc1
active: [1] 11.1 µM | [2] 0.575 µM | [9] 11.1 µM | [5] 19.6 µM | [6] 2.64 µM | [8] 11.9 µM
inactive: [3] | [4] | [7]

Cc1cccc([N+](=O)[O-])c1
not listed: [9]
inactive: all other assays above

CCOCCOC(C)=O
not listed: [10]
inactive: all other assays above

O=C(NC(=O)c1cc(F)c(F)cc1Cl)Nc1cc(F)ccc1N1CCC(C(=O)O)CC1
active: [2] 4.65 µM | [6] 4.65 µM
not listed: [10]
inactive: all other assays above

Clc1ccc(Cl)cc1
not listed: [10]
inactive: all other assays above

CC1=C2C[C@H]3[C@@H](CC=C4C[C@@H](O)CC[C@@]43C)[C@@H]2CC[C@]12O[C@@H]1C[C@H](C)CN[C@H]1[C@H]2C
active: [1] 13.5 µM | [9] 12.9 µM | [5] 12.8 µM | [10] 12.7 µM
inactive: all other assays above

CO/C=C(/C(=O)OC)c1ccccc1COc1cccc(C(F)(F)F)n1
inactive: [4] | [5] | [7]
active: [1] 31.9 µM | [2] 3.54 µM | [3] 37.3 µM | [9] 23 µM | [6] 4.44 µM | [8] 26.4 µM

c1ccc(-c2ccccc2)cc1
not listed: [10]
inactive: all other assays above

Cc1ccccc1CO[C@@H]1C[C@@]2(C(C)C)CC[C@]1(C)O2
active: [2] 2.14 µM | [3] 50 µM | [6] 14.7 µM
not listed: [10]
inactive: all other assays above

C[C@]12CCC(=O)C=C1CC[C@@H]1[C@@H]2CC[C@@]2(C)[C@H]1CC[C@]2(C)O
active: [6] 57.5 µM and 45.9 µM and 62.4 µM | [8] 55.7 µM and 15.9 µM
inactive: [1] | [3] | [9] | [4] | [5] | [6] | [7] | [8]

Clc1ccc(C(Cl)(Cl)Cl)cc1
not listed: [3]
inactive: all other assays above

CCCCCCOC(=O)c1ccccc1C(=O)OCCCCCC
active: [2] 3.19 µM | [3] 2.84 µM
not listed: [10]
inactive: all other assays above

CCCCCCCCOC(=O)c1ccccc1C(=O)OCCCCCCCC
active: [2] 5.64 µM
not listed: [10]
inactive: all other assays above

Nc1ccc(-c2ccc(N)cc2)cc1
not listed: [3] | [10]
inactive: all other assays above

COS(=O)(=O)OC
not listed: [10]
inactive: all other assays above

ClC1=C(Cl)[C@]2(Cl)[C@@H]3[C@@H]4C[C@@H]([C@H]5O[C@@H]45)[C@@H]3[C@@]1(Cl)C2(Cl)Cl
active: [2] 2.36 µM | [9] 81.4 µM | [8] 56.2 µM
not listed: [10]
inactive: all other assays above

c1cc2ccc3cccc4ccc(c1)c2c34
active: [2] 8.77 µM
not listed: [10]
inactive: all other assays above

Nn1cnnc1
not listed: [10]
inactive: all other assays above

C=CC(N)=O
active: [2] 34 µM
not listed: [3] | [10]
inactive: all other assays above

Oc1c(Cl)c(Cl)c(Cl)c(Cl)c1Cl
active: [1] 50 µM and 14 µM and 34 µM | [2] 13.6 µM and 12.2 µM and 5.75 µM | [9] 24.1 µM and 5.68 µM and 4.77 µM | [4] 23.5 µM and 31.3 µM | [5] 20.7 µM and 27.9 µM and 166 µM | [6] 50 µM and 83.2 µM | [8] 11.8 µM
inactive: [4] | [6] | [7] | [8]

CCCCCCCCCC[N+](C)(C)CCCCCCCCCC
active: [1] 7.61 µM | [3] 185 µM | [9] 19.8 µM | [5] 190 µM | [6] 3.63 µM | [8] 11 µM
inactive: [2] | [4] | [7]

O=NN(c1ccccc1)c1ccccc1
active: [2] 27.8 µM
not listed: [10]
inactive: all other assays above

CN(C)c1nc(=O)n(C2CCCCC2)c(=O)n1C
active: [2] 50 µM
not listed: [10]
inactive: all other assays above

CCOP(=S)(OCC)SCSC(C)(C)C
active: [2] 7.42 µM and 2.05 µM | [6] 100 µM and 73.9 µM
not listed: [9]
inactive: all other assays above

Oc1ccc(Cl)cc1Cl
active: [2] 64.5 µM
inactive: all other assays above

Cc1ccc(O)c(C)c1
active: [8] 168 µM
inactive: all other assays above
